# Results from PubChem BioAssay (NCATS).
# “And” between values parts separate entries of the source, which are not always exact repeats. Identical values can stand only once. Results filed as inconclusive are left out. The source made the active and inactive calls. Unless noted, calls follow the shape of the dose curve; as a rule, active = well fitted curve in the direction sought with a large enough effect; inconclusive = small, poorly fitted or top-dose-only effect, or another doubt; inactive = no such curve, though single readings can be large; an effect the other way counts as inactive or inconclusive.
# What was measured:
# [1] = Cytotoxicity counterscreen for NFkB agonists and antagonists (AID 624476);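 also: cells exposed to compound for 48 hours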; also: potency is read from the fitted curve at half-maximal effect
# [2] = qHTS Assay for Identification of Small Molecule Antagonists for NFkB Signaling Pathway. (AID 624479; calls by dose curve;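 also: pathway stimulated with TNF alpha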; also: potency is read from the fitted curve at half-maximal effect)
# [3] = Cell Proliferation Assay against the TMD8 Cell Line (AID 651645); conditions: TMD8 DLBCL cell line proliferation/viability; at 46.1 µM (top of the series);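 also: cells exposed to compound for 48 h before reading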
# In short: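 Viability by CellTiter-Glo after 48 h compound exposure of 500 log-phase TMD8 cells per well (RPMI, 5% FBS). Percent activity scaled between DMSO (100%) and 9.2 uM final bortezomib (0%).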
# [4] = Cell Proliferation Assay against the HBL1 Cell Line (AID 651646); conditions: HBL1 DLBCL cells; at 46.1 µM (top of the series);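 also: cells exposed to compound for 48 h before reading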
# In short: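 CellTiter-Glo luminescence after 48 h compound exposure at 37C gives percent activity, with DMSO as 100% and 9.2 uM bortezomib final as 0%. Cells: 500 log-phase HBL1 per well, RPMI plus 5% FBS.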
# [5] = qHTS Assay for Identification of Small Molecule Agonists for NFkB Signaling Pathway. (AID 624478);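 also: compounds tested together with TNF alpha at its EC50 of 10 pM; 0% is about no effect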
# In short: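 Assay medium contained 0.5% FBS and 10 mM HEPES pH 7.3. Compounds were added together with TNF alpha (10 pM final), incubated 5 h at 37 C, and the beta-lactamase signal was measured fluorometrically.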
# [6] = Cell Proliferation Assay against the TMD8 Cell Line (Caspase readout at 16 hrs) (AID 651712); also: potency is read from the fitted curve at half-maximal effect
# In short: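 Caspase-Glo luminescence measured apoptosis after a 16 h, 37 C compound exposure of TMD8 cells (500 cells/well, 5% FBS RPMI). DMSO set 0% and bortezomib at 9.2 uM final set 100% activity.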
# [7] = Cell Proliferation Assay against the TMD8 Cell Line (Caspase readout at 8 hrs) (AID 651713); also: potency is read from the fitted curve at half-maximal effect
# In short: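 Luminescent caspase 3/7 assay; TMD8 cells, 8 h treatment at 37C, 5% CO2. Normalisation: DMSO 0%, 9.2 uM bortezomib 100%.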
SMILES,Potency [1],Potency [2],viability (% of control) [3],"viability, percent of control [4]",outcome [5],Potency [6],Potency [7]
CN(C)CC=CC(=O)Nc1cc2c(Nc3ccc(F)c(Cl)c3)ncnc2cc1O[C@H]1CCOC1,29.6 µM (active),13.3 µM (active),0.0294%,1.34%,–,–,–
C[C@@]12O[C@@H](C[C@]1(O)CO)n1c3ccccc3c3c4c(c5c6ccccc6n2c5c31)CNC4=O,3.32 µM (active),–,1.51%,3.21%,inactive,–,–
Nc1cc(C(F)(F)F)c(-c2cc(N3CCOCC3)nc(N3CCOCC3)n2)cn1,0.935 µM (active),inactive,3.22%,16.8%,inactive,2.09 µM (active),20.9 µM (active)
C[C@@H]1CN(CC(=O)Nc2ccc3c(c2)Cc2cccc(-c4cc(=O)cc(N5CCOCC5)o4)c2S3)C[C@H](C)O1,inactive,inactive,26.2%,56.7%,inactive,–,23.5 µM (active)
Nc1ccccc1NC(=O)c1ccc(CNC(=O)OCc2cccnc2)cc1,inactive,inactive,4.84%,4.18%,inactive,–,inactive
O=C(NC1CCNCC1)c1[nH]ncc1NC(=O)c1c(Cl)cccc1Cl,209 nM (active) and 296 nM (active),33.5 nM (active) and 66.8 nM (active),1.51% and 1.72%,45.8% and 42.8%,inactive,0.118 µM (active),332 nM (active) and 264 nM (active)
Nc1nc(Nc2ccc(S(N)(=O)=O)cc2)nn1C(=O)c1c(F)cccc1F,9.35 µM (active),0.473 µM (active),6.19%,49.5%,inactive,5.26 µM (active),14.8 µM (active)
CCCCc1nc2cc(C=CC(=O)NO)ccc2n1CCN(CC)CC,14.8 µM (active),–,1.77%,1.9%,inactive,0.332 µM (active),inactive
CC[C@@H]1C(=O)N(C)c2cnc(Nc3ccc(C(=O)NC4CCC(N5CCN(CC6CC6)CC5)CC4)cc3OC)nc2N1C(C)C (stereo not given in full),13.2 µM (active),5.3 µM (active),3.58%,4.22%,inactive,–,26.4 µM (active)
Cc1cccc(C=NNc2cc(N3CCOCC3)nc(OCCc3ccccn3)n2)c1,inactive,21.1 µM (active),0.274%,0.729%,–,–,–
Cn1c2cc(S(C)=O)sc2c2cnn(Cc3cccc(N)c3)c(=O)c21 (stereo not given),inactive,16.8 µM (active),110%,93.3%,inactive,inactive,inactive
Cc1cn(-c2cc(NC(=O)c3ccc(C)c(Nc4nccc(-c5cccnc5)n4)c3)cc(C(F)(F)F)c2)cn1,9.35 µM (active),2.11 µM (active),17.5%,14.5%,–,–,inactive
CC(C)(O)CCc1ccc(OCc2cc(-c3cccc(OC(F)F)c3)c3ncccc3c2)cc1,inactive,23.7 µM (active),60.9%,7.17%,–,–,inactive
CC1=C(CO)C(=O)O[C@@H]([C@@H](C)[C@H]2CC[C@H]3[C@@H]4C[C@H]5O[C@]56[C@@H](O)C=CC(=O)[C@]6(C)[C@@H]4CC[C@]23C)C1,3.32 µM (active),1.49 µM (active),0.616%,1.69%,–,inactive,inactive
C=CCn1c(=O)c2cnc(Nc3ccc(N4CCN(C)CC4)cc3)nc2n1-c1cccc(C(C)(C)O)n1,1.66 µM (active),–,11.5%,31.1%,–,–,–
C[C@]1(CO)CN(c2cc(C(=O)Nc3ccc4c(c3)-c3c(c(C(N)=O)nn3-c3ccc(F)cc3)CC4)c(Cl)cn2)C[C@@]1(C)CO,inactive,5.95 µM (active),18.6%,23.3%,–,14.8 µM (active),16.6 µM (active)
N#CCNC(=O)c1ccc(-c2ccnc(Nc3ccc(N4CCOCC4)cc3)n2)cc1,–,0.668 µM (active),7.51%,25.4%,inactive,5.26 µM (active),–
CCC[C@H](NC(=O)C(C#N)=Cc1cccc(Br)n1)c1ccccc1,2.96 µM (active),2.11 µM (active),3.01%,2.62%,–,–,1.87 µM (active)
CS(=O)(=O)N1CCN(Cc2cc3nc(-c4cccc5[nH]ncc45)nc(N4CCOCC4)c3s2)CC1,–,–,–,–,inactive,–,–
COc1cc2ncn(-c3cc(OCc4ccccc4C(F)(F)F)c(C(N)=O)s3)c2cc1OC,inactive,inactive,37.6%,41.7%,–,–,inactive
c1ccc2c(CCNc3ccc(Nc4ccncc4)cc3)c[nH]c2c1,inactive,10.6 µM (active),3.66%,22.1%,–,23.5 µM (active),–
CC1(C)CCC(c2ccc(Cl)cc2)=C(CN2CCN(c3ccc(C(=O)NS(=O)(=O)c4ccc(N[C@H](CCN5CCOCC5)CSc5ccccc5)c(S(=O)(=O)C(F)(F)F)c4)cc3)CC2)C1,4.18 µM (active),14.9 µM (active),1.35%,3.35%,–,–,29.6 µM (active)
